Records with an inconclusive call do not appear. Calls of active or inactive are those of the source. How the source made its calls, unless noted: active means hit-call score of the fitted dose curve at least 0.9, where 1 is the maximum; inactive means score below 0.9.
Columns and labels:
[1] = CCTE_Shafer_MEA_dev_firing_rate_mean: CCTE's Neural Network Formation Assay for Mean Firing Rate, Shafer Lab (AID 2284031);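 further: curve fitted for loss of firing so AC50 reflects decreased mean firing rate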
How it was run: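 Extracellular spike frequency, AUC over DIV 5–12 recordings, in rat cortical neuron MEA cultures dosed from plating; loss direction vs DMSO.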

[2] = CCTE_Shafer_MEA_dev_per_burst_spike_percent: CCTE's Neural Network Formation Assay for Percent of Spikes in a Burst, Shafer Lab (AID 2284032);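 further: fitted as a decrease in burst spike percentage below DMSO baseline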
How it was run: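 Value is trapezoidal AUC over recordings on days 5, 7, 9 and 12 of the well-mean fraction of spikes falling in single-electrode bursts; rat cortical cultures exposed continuously from plating, treatment renewed DIV 5 and 9, fitted downward against DMSO.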

[3] = CCTE_Shafer_MEA_dev_active_electrodes_number: CCTE's Neural Network Formation Assay for Number of Active Electrodes, Shafer Lab (AID 2284040; active means hit-call score of the fitted dose curve at least 0.9, where 1 is the maximum;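 further: potency for loss of active electrodes versus DMSO so lower counts are hits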)
How it was run: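 Developing rat cortical networks on MEAs, exposed DIV 0–12. Value is the AUC of active-electrode counts (≥5 spikes/min) from days 5, 7, 9, 12, relative to DMSO.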

[4] = CCTE_Shafer_MEA_dev_burst_rate: CCTE's Neural Network Formation Assay for Burst Rate, Shafer Lab (AID 2284042);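 further: potency for loss of burst rate below DMSO control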
How it was run: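 Cells plated, treated day 0; recorded DIV 5, 7, 9, 12; fed and re-treated DIV 5, 9. Endpoint: bursts per recording time, active-electrode well mean, trapezoidal AUC, fitted in decreasing direction against DMSO baseline.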

[5] = CCTE_Shafer_MEA_dev_bursting_electrodes_number: CCTE's Neural Network Formation Assay for Number of Bursting Electrodes, Shafer Lab (AID 2284043; active means hit-call score of the fitted dose curve at least 0.9, where 1 is the maximum;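 further: potency is for loss of bursting electrodes relative to DMSO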)
How it was run: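 Counted: electrodes with burst rate ≥1 per 2 min in each well. Cells: primary rat cortex, 1.5 x 10^5/well, on 16-electrode MEA wells. Exposure: DIV 0–12, compound renewed DIV 5 and 9. Recording days 5, 7, 9, 12; AUC vs DMSO baseline.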

[6] = CCTE_Shafer_MEA_dev_per_burst_interspike_interval: CCTE's Neural Network Formation Assay for Burst Interspike Interval, Shafer Lab (AID 2284044);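 further: potency for a decrease of within-burst interspike interval below DMSO level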
How it was run: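 Neurons from rat cortex plated onto PEI-coated MEA wells with laminin […] at 1.5 x 10^5 cells/well, then treated from day 0. Media and compound fully replaced on DIV 5 and 9. Extracellular spontaneous firing recorded four times; interspike interval per burst summarised as AUC.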

[7] = CCTE_Shafer_MEA_dev_burst_duration_mean: CCTE's Neural Network Formation Assay for Mean Burst Duration, Shafer Lab (AID 2284045)
How it was run: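 Network-formation assay in primary rat cortical neurons; treatment spans twelve days of development. Mean burst duration per well is integrated by trapezoidal AUC and fitted in the loss-of-signal direction against DMSO baseline.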

[8] = CCTE_Shafer_MEA_dev_interburst_interval_mean: CCTE's Neural Network Formation Assay for Mean Interburst Interval, Shafer Lab (AID 2284046);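 further: well-mean interburst interval of bursting electrodes as AUC over four recording days; curve fitted for decrease in interburst interval relative to DMSO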
How it was run: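 Developing rat cortical networks on 48-well MEAs receive compound from the day of plating. Burst intervals from each active electrode are averaged per well, and AUC over the recording days is fitted in the negative direction against DMSO.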

[9] = CCTE_Shafer_MEA_dev_inter_network_spike_interval_mean: CCTE's Neural Network Formation Assay for Mean Inter-network Spike Interval, Shafer Lab (AID 2284047)
How it was run: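 Rat cortical cultures, 1.5 x 10^5 cells/well on 48-well MEA plates; continuous exposure days 0–12, medium and compound refreshed DIV 5, 9. Mean time between consecutive network-spike peaks; AUC across DIV 5/7/9/12; DMSO baseline, negative fitting direction.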

[10] = CCTE_Shafer_MEA_dev_network_spike_number: CCTE's Neural Network Formation Assay for Number of Network Spikes, Shafer Lab (AID 2284048);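 further: synchronized bursts across electrodes counted on days 5 7 9 12 and integrated as AUC; fit as a loss of signal meaning fewer network spikes than DMSO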
How it was run: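 Extracellular recordings from 16-electrode wells track network formation in rat cortical cultures under continuous treatment from plating. The endpoint is network spike number, expressed as AUC across DIV 5–12 relative to DMSO vehicle.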

[11] = CCTE_Shafer_MEA_dev_network_spike_peak: CCTE's Neural Network Formation Assay for Mean Number of Electrodes in Network Spike, Shafer Lab (AID 2284049);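 further: fitted for loss of signal meaning fewer electrodes in network spikes than DMSO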
How it was run: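 Continuous 12-day exposure of rat cortical cultures, starting at plating, on MEA plates. Endpoint: electrodes participating in network-spike peaks, AUC across DIV 5–12, DMSO as negative control.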

[12] = CCTE_Shafer_MEA_dev_spike_duration_mean: CCTE's Neural Network Formation Assay for Mean Spike Duration, Shafer Lab (AID 2284051);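 further: mean network spike duration pooled as area under curve over DIV 5 to 12 recordings; potency for a decrease in mean network spike duration versus DMSO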
How it was run: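 Readout is the average length of network spikes, clustered firing across electrodes, summed over DIV 5, 7, 9 and 12 as area under the curve. Neurons from rat cortex developed networks on MEA plates under continuous 12-day exposure.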

[13] = CCTE_Shafer_MEA_dev_network_spike_duration_std: CCTE's Neural Network Formation Assay for Standard Deviation of Network Spike Duration, Shafer Lab (AID 2284052);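 further: area under curve of spike duration SD across recording days 5 to 12; hits are decreases in network spike duration SD versus DMSO vehicle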
How it was run: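 Read-out is the trapezoidal area-under-the-curve across recordings made on days 5, 7, 9 and 12, fitted in the negative direction against DMSO baseline. Neurons were primary rat cortical cells treated from day 0, with treatment renewed at each feed.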

[14] = CCTE_Shafer_MEA_dev_per_network_spike_spike_number_mean: CCTE's Neural Network Formation Assay for Mean Number of Spikes in a Network Spike, Shafer Lab (AID 2284053)
How it was run: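 Continuous twelve-day exposure of developing rat cortical networks grown over 16 microelectrodes per well; spontaneous firing is captured at four time points, and the per-network-spike spike number is integrated over development by trapezoidal AUC.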

[15] = CCTE_Shafer_MEA_dev_per_network_spike_spike_percent: CCTE's Neural Network Formation Assay for Percent of Spikes in a Network Spike, Shafer Lab (AID 2284054)
How it was run: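 Developing networks of rat cortical neurons are dosed at day 0 and recorded extracellularly four times up to day 12. The endpoint is the area under the curve of percent spikes in network spikes, fitted in the negative direction relative to DMSO.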

[16] = CCTE_Shafer_MEA_dev_LDH: CCTE's Lactate Dehydrogenase Assay for Cytotoxicity in the Neural Network Formation Assay, Shafer Lab (AID 2284068; active means hit-call score of the fitted dose curve at least 0.9, where 1 is the maximum;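 further: exposure for twelve days from plating with re-dosing on DIV 5 and 9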)
How it was run: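 Cytotoxicity companion to network-formation recordings: rat cortical neurons received compound over 12 days of development, re-dosed at DIV 5 and 9 feeds. Viability was inferred from LDH enzyme activity relative to DMSO.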

[17] = CCTE_Shafer_MEA_dev_correlation_coefficient_mean: CCTE's Neural Network Formation Assay for Mean Correlation Coefficient, Shafer Lab (AID 2284093);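 further: well mean pairwise spike train correlation integrated as AUC over recording days 5 to 12; potency fitted for loss of correlation relative to DMSO vehicle wells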
How it was run: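 Read-out: well-mean correlation coefficient of spike trains between electrode pairs, collapsed over four recording days as trapezoidal area-under-the-curve. Developing rat cortical neuron networks grown on MEAs received test chemical continuously from plating.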

[18] = UKN2_HCS_IMR90_neural_migration: University of Konstanz (UKN) Leist Lab Neural Crest Cell Migration Assay in human induced IMR90 Pluripotent Stem Cells (UKN2) (AID 2284204); conditions: actives raise or lower the signal
How it was run: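 Using a 96-well stopper format with PLO/laminin/fibronectin coating, neural crest cells from iPSC migrate in cytokine-supplemented N2-S medium; after 24 h, chemicals are applied for a further 24 h, then cells are imaged after dye staining.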

[19] = IUF_NPC1b_proliferation_BrdU_72hr: Leibniz Research Institute for Environmental Medicine (IUF) 72-hour Neural Progenitor Cell Bromodeoxyuridine (BrdU) Proliferation Assay (NPC1b) (AID 2284207)
How it was run: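 Neural progenitor spheres of human fetal origin are treated for three days; BrdU added for the last 16 h is quantified by luminescence ELISA, with DMSO as baseline and EGF/FGF omission as positive control.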

[20] = IUF_NPC1a_proliferation_area_72hr: Leibniz Research Institute for Environmental Medicine (IUF) 72-hour Neural Progenitor Cell Proliferation Area Assay (NPC1a) (AID 2284208)
How it was run: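 Spheres of 0.3 mm are plated singly in growth-factor medium and exposed from day 0. After three days at 37C and 5% CO2, sphere area is measured by phase contrast imaging, with activity referenced to DMSO.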

[21] = IUF_NPC1_viability_72hr: Viability Assessment at 72 hours in the Leibniz Research Institute for Environmental Medicine (IUF) Neural Progenitor Cell Proliferation Assay (NPC1) (AID 2284209)
How it was run: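 Three-day continuous exposure of human neural progenitor spheres under EGF/FGF-driven proliferation; cell viability scored by alamar blue signal versus DMSO.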

[22] = CCTE_Mundy_HCI_Cortical_Synap_Neur_Matur_NeuriteSpotCountPerNeuriteLength: CCTE's Synaptogenesis and Neurite Maturation Assay in rat cortical cells for Neurite Spot Count per Neurite Length, Mundy Lab (AID 2284210)
How it was run: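 Neurite-associated synapse density (synaptophysin puncta per unit neurite length) is measured by fluorescence high-content imaging in rat cortical cultures treated from DIV 7 and fixed at DIV 12, with DMSO as negative control.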

[23] = CCTE_Mundy_HCI_Cortical_Synap_Neur_Matur_BPCount: CCTE's Synaptogenesis and Neurite Maturation Assay in rat cortical cells for Branch Point Count, Mundy Lab (AID 2284211)
How it was run: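 In this multiplexed morphology assay, cortical cells from rat receive chemicals at DIV 7 and are fixed at DIV 12, then immunostained and imaged; branch points are counted, with DMSO as baseline.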

[24] = CCTE_Mundy_HCI_Cortical_NOG_NeuriteCount: CCTE's Neurite Outgrowth Assay in rat cortical cells for Neurite Count, Mundy Lab (AID 2284212);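 further: cells fixed about two days after chemical exposure began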
How it was run: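 Rat cortical primary cells; compound added 2 h post-plating, 1/10 dilution of working solution. Anti-betaIII-tubulin/AF488 ICC; ArrayScan neurite count vs DMSO.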

[25] = CCTE_Mundy_HCI_Cortical_Synap_Neur_Matur_NeuriteLength: CCTE's Synaptogenesis and Neurite Maturation Assay in rat cortical cells for Neurite Length, Mundy Lab (AID 2284214)
How it was run: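 DMSO-normalised neurite length, from high-content imaging of anti-MAP2-stained rat cortical cells fixed at DIV 12. Glia were suppressed with AraC (DIV 5) before chemical exposure from DIV 7.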

Measured: AC50

BrC1CC(Br)CC(Br)CC(Br)CC(Br)CC(Br)C1 (stereo not given)
inactive: [7] | [9] | [20] | [21]
active: [1] 8.92 µM | [2] 4.4 µM | [3] 6.75 µM | [4] 4.73 µM | [5] 5.42 µM | [6] 8.48 µM | [8] 4.31 µM | [10] 8.72 µM | [11] 7.04 µM | [12] 3.57 µM | [13] 5.04 µM | [14] 4.17 µM | [15] 6.85 µM | [16] 10.6 µM | [17] 2.92 µM | [18] 5.5 µM | [19] 8.81 µM | [22] 3.49 µM | [23] 3.17 µM | [24] 8.41 µM | [25] 4.04 µM
